Results: PubChem BioAssay (NCATS)
Values joined by “and” are separate entries in the source; they are usually repeats but may differ in a detail not shown here. Equal values may be shown once.

Assay: qHTS profiling of the MIPE4 collection as inhibitors of Plasmodium falciparum (3D7) proliferation (AID 743344);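 further: scaled between DMSO vehicle wells and 0.29 µM artemisinin as full inhibition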
Details: P. falciparum 3D7 in erythrocytes, SYBR Green DNA fluorescence, 72 h; at 28.5 µM unless noted
From the text: Plasmodium falciparum is a virulent malarial parasite that kills 1-2 million people worldwide each year. Transmitted by mosquitoes, the sporozoite form of the parasite enters the blood stream to infect hepatocytes, where they become merozoites that infect red blood cells (erythrocytes). Within erythrocytes, merozoites begin a […] cycle of growth and division, after which the parasite is released to infect new red blood cells. Gametocytes, which form within erythrocytes as well, circulate in the bloodstream and are ingested by the mosquito, thereby completing the life cycle. To profile malarial isolates for differential chemical responses and to identify inhibitors of malarial growth, an assay that measures P. falciparum growth and replication within erythrocytes was employed. This assay uses a DNA binding fluorescent dye (SYBR Green) to detect parasite DNA following cell lysis. Because mature erythrocytes lack DNA, only Plasmodium-derived DNA is detected.
The SYBR Green viability assay was adapted from a method described previously (Plouffe et al., 2008). For screening 3 ul culture medium was dispensed into 1536 well black clear bottom plates (Aurora Biotechnologies) using a Multidrop Combi (Thermo Fisher Scientific Inc.), 23 nL compounds in DMSO were added by a pin tool (Kalypsys), and 5 ul of erythrocytes infected with P. falciparum (0.3% parasitemia, 2.5% hematocrit final concentration) were added. The plates were incubated at 37 C in a humidified incubator in 5% CO2 for 72 h, and 2 ul lysis buffer (20 mM Tris HCl, 10 mM EDTA, 0.16% saponin, 1.6% triton X, 10X SYBR Green I supplied as 10,000X […] by Invitrogen) was added to each well. The plates were mixed for 25 sec with gentle shaking and incubated overnight at room temperature in the dark. The following morning, fluorescence intensity at 485(14) nm excitation and 535(25) nm emission wavelengths was measured on an EnVision (Perkin Elmer) plate reader. Plate reads were normalized relative to the control inhibitor (0.29 uM artemisinin) and vehicle (DMSO) wells present on each plate and then corrected by an algorithm using vehicle-only control plates at the beginning and end of the compound plate stack.

Row | Structure (SMILES) | parasite growth, % of DMSO control
1 | COc1ccccc1N1CCN(CC(O)COc2cccc3ccccc23)CC1 (stereo not given) | 64.9%
2 | CCC1(C)CC(=O)NC1=O (stereo not given) | 99.5%
3 | COc1cc2nc(N3CCN(C(=O)C4COc5ccccc5O4)CC3)nc(N)c2cc1OC (stereo not given) | 5.44%
4 | O=C(C1CCCCC1)N1CC(=O)N2CCc3ccccc3C2C1 (stereo not given) | 61.4%
5 | Clc1ccc(C(c2ccccc2Cl)C(Cl)Cl)cc1 (stereo not given) | 24.3%
6 | CC(C)(C)C(=O)Oc1ccc(S(=O)(=O)Nc2ccccc2C(=O)NCC(=O)O)cc1 | 101%
7 | COC(=O)Nc1nc2ccc(C(=O)c3cccs3)cc2[nH]1 | 54.5%
8 | COc1cc2nc(N3CCN(C(=O)c4ccco4)CC3)nc(N)c2cc1OC | 4.68%
9 | Nc1nc2c(ncn2COC(CO)CO)c(=O)[nH]1 | 91.1%
10 | CCC1(c2ccccc2)C(=O)NCNC1=O | 109%
11 | Nc1ccn([C@H]2CC[C@@H](CO)O2)c(=O)n1 | 114%
12 | NC(=O)OCC(COC(N)=O)c1ccccc1 | 97.2%
13 | O=C1c2c(O)ccc(O)c2C(=O)c2c(NCCNCCO)ccc(NCCNCCO)c21 | 0.962%
14 | Clc1ccccc1C(c1ccccc1)(c1ccccc1)n1ccnc1 | 4.91%
15 | Cc1ccc(C(=O)Nc2ccc(S(=O)(=O)O)c3cc(S(=O)(=O)O)cc(S(=O)(=O)O)c23)cc1NC(=O)c1cccc(NC(=O)Nc2cccc(C(=O)Nc3cc(C(=O)Nc4ccc(S(=O)(=O)O)c5cc(S(=O)(=O)O)cc(S(=O)(=O)O)c45)ccc3C)c2)c1 | 19.9%
16 | CN(C)CCOC(c1ccccc1)c1ccccc1 | 90.6%
17 | O=C(Nc1ccc([N+](=O)[O-])cc1Cl)c1cc(Cl)ccc1O | 5.14%
18 | NC(CO)C(=O)NNCc1ccc(O)c(O)c1O (stereo not given) | 84.1%
19 | O=C1Cc2cc(CCN3CCN(c4nsc5ccccc45)CC3)c(Cl)cc2N1 | 14.8%
20 | COc1ccc2[nH]cc(CCNC(C)=O)c2c1 | 89.5% and 101%

Row | Structure (SMILES) | parasite growth, % of DMSO control
21 | NCCc1cnc[nH]1 | 95.8%
22 | CC#C[C@]1(O)CC[C@H]2[C@@H]3CCC4=CC(=O)CCC4=C3[C@@H](c3ccc(N(C)C)cc3)C[C@@]21C | 7.43%
23 | Cn1ccc2cc3c(cc21)CCN3C(=O)Nc1cccnc1 | 23.4%
24 | CCc1cccc2c3c([nH]c12)C(CC)(CC(=O)O)OCC3 (stereo not given) | 71%
25 | COc1nc(C)nc(Cl)c1NC1=NCCN1 | 89.8%
26 | CCOC(=O)C(C)(C)Oc1ccc(Cl)cc1 | 92.7%
27 | CC(CCc1ccc(O)cc1)NCCc1ccc(O)c(O)c1 (stereo not given) | 52.3%
28 | NCCCCCC(=O)O | 417%
29 | CCCCc1oc2ccccc2c1C(=O)c1cc(I)c(OCCN(CC)CC)c(I)c1 | 6.22%
30 | CC1(CN2CCC(n3c(=O)[nH]c4ccccc43)CC2)OCc2ccccc2-n2cccc21 (stereo not given) | 10.9%
31 | CN1C(C(=O)Nc2ccccn2)=C(O)c2ccccc2S1(=O)=O | 77.2%
32 | CN1CCN2c3ccccc3Cc3ccccc3C2C1 (stereo not given) | 56.9%
33 | Cc1ccc(-c2cc(C(F)(F)F)nn2-c2ccc(S(N)(=O)=O)cc2)cc1 | 21.9%
34 | CN(C)C(=N)N=C(N)N | 97.5%
35 | CNCCCC12CCC(c3ccccc31)c1ccccc12 | 16.9%
36 | CN(C)CCCN1c2ccccc2CCc2ccc(Cl)cc21 | 19.3%
37 | Cc1cn([C@H]2C[C@H](N=[N+]=[N-])[C@@H](CO)O2)c(=O)[nH]c1=O | 412%
38 | CC1COc2c(N3CCN(C)CC3)c(F)cc3c(=O)c(C(=O)O)cn1c23 (stereo not given) | 59.3%
39 | Nc1c2c(nc3ccccc13)CCCC2 | 7.17%
40 | OCCN1CCN(CCCN2c3ccccc3Sc3ccc(C(F)(F)F)cc32)CC1 | 7.22%
